Laboratory results taken from ChEMBL document CHEMBL1201862, “PubChem BioAssay data set” (2004).
About 2,100 (0.53%) of roughly 400,000 compounds were called active. About 14% were inconclusive and are not listed. How the calls were made is not given here. What follows is part of a selection rich in actives, with near analogues and random picks from the rest.

biological target: Ataxin-2 (Homo sapiens) (UniProt Q99700); assay: qHTS for Inhibitors of ATXN expression.; format: functional
Sequence (Q99700 whole entry): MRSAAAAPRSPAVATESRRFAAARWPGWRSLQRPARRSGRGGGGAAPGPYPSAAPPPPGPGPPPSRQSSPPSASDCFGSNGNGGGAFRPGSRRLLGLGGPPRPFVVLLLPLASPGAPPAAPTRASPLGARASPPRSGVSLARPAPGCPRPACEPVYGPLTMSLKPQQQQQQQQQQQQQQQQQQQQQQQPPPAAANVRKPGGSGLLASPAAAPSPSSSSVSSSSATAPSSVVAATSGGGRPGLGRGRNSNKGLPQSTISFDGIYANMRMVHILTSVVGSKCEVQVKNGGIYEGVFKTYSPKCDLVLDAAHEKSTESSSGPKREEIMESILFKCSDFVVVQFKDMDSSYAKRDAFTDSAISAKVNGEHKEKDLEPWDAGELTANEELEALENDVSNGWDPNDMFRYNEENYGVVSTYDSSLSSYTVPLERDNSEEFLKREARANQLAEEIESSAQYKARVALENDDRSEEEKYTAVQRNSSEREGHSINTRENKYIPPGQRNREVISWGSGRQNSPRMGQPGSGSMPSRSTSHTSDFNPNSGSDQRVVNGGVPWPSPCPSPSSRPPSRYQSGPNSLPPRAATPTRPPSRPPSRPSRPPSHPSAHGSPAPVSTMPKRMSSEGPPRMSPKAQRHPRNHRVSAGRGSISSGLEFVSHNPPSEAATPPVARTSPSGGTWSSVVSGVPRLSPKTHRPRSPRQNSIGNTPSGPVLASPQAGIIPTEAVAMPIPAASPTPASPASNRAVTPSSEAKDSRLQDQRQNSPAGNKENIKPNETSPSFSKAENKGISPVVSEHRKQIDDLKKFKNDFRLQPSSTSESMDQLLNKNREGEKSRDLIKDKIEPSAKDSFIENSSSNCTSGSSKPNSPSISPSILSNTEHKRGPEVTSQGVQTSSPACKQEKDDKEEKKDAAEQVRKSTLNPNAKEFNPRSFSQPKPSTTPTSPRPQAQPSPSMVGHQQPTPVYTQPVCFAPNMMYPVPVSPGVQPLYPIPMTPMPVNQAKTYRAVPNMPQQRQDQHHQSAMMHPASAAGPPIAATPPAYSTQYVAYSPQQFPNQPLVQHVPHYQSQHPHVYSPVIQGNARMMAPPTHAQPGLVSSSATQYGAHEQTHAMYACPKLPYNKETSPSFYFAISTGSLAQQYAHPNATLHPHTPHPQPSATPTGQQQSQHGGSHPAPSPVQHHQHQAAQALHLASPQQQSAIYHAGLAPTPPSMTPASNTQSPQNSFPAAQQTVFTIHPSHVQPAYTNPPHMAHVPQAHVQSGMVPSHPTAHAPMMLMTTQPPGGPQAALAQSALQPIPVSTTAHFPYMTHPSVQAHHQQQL

| SMILES | Potency |
| --- | --- |
| Oc1ccc(-c2onc3ccc(Cl)cc23)cc1 | inactive |
| O=c1c2sccc2nc(SCc2cc(=O)n3cc(Br)ccc3n2)n1Cc1ccccn1 | inactive |
| CC(=O)NC1=NC(=O)/C(=C/c2cc(C)n(-c3cccc(C(=O)O)c3)c2C)S1 | inactive |
| CCCCCc1cc(=O)oc2c(C(CCN3CCCC(C)C3)c3ccc4c(c3)OCO4)c(OC)cc(OC)c12 (centres undefined) | 35.5 µM (active) |
| Cc1cc(C2(c3ccc(O)c(C)c3)C(=O)N(C)c3ccc(Br)cc32)ccc1O | 44.7 µM (active) |
| CC(Sc1nc(-c2ccc(F)cc2)cs1)C(=O)N1c2ccccc2CC1C (centres undefined) | inactive |
| O=C(CN1CCCC1)Nc1ccc(Br)cc1 | inactive |
| Cn1cnc([N+](=O)[O-])c1S(=O)(=O)c1cccc(Cl)c1 | 8.91 µM (active) |
| O=C(COC(=O)C1=Cc2ccccc2OC1)NCc1ccco1 | inactive |
| COc1ccccc1CCC(=O)NNC(=O)Cn1nc(C)cc1C | inactive |
| O=C(Nc1ccc(C(F)(F)F)cc1)c1cc(S(=O)(=O)NC2CCCCCC2)ccc1F | 35.5 µM (active) |
| COC(=O)c1ccc2nc(C3CCCCC3)c(CC(C)(C)C)n2c1 | 39.8 µM (active) |
| COc1ccc(CC(N)c2csc(NC(=O)Nc3ccccc3-c3ccccc3)n2)cc1 (centres undefined) | 39.8 µM (active) |
| COc1ccc(/C=N/Nc2cc(C)nc3ccc(OC)cc23)c(OC)c1 | inactive |
| O=C(/C(=C\c1ccccc1)c1nc2ccccc2[nH]1)c1ccc(Cl)cc1 | 15.8 µM (active) |
| CCOc1ccc(N2C(=O)/C(=C/Nc3ccnn3Cc3ccncc3)c3ccccc3C2=O)cc1 | inactive |
| COc1cccc(NC(=O)N2CCCC2C(=O)Nc2cc(C)ccc2OC)c1 (centres undefined) | inactive |
| COc1ccc(/C=N/NC(=O)c2cccc(C(F)(F)F)c2)cc1 | inactive |
| CCCCCCCCN1C(=O)[C@H](CC(=O)N2CCN(C(=O)c3ccco3)CC2)C[C@@]2(C(=O)OCC)CCCC=C12 | 14.1 µM (active) |
| COc1ccc(NC(=O)c2ccc(NC(=O)CN3CCN(c4ccc(O)cc4)CC3)cc2)cc1 | 31.6 µM (active) |
| Oc1ccc(-c2cnc3ccccc3n2)cc1 | inactive |
| COc1ccc2nc(-c3ccccc3)cc(C(=O)OCC(=O)N3CC(C)OC(C)C3)c2c1 (centres undefined) | inactive |

| SMILES | Potency |
| --- | --- |
| COc1ccc(CNC(=O)c2c(Nc3ccccc3C)sc(C(=O)c3ccccc3)c2N)cc1 | 35.5 µM (active) |
| COc1cc(/C=C/c2nc(O)c3ccccc3n2)cc(Cl)c1O | inactive |
| CC1(C)Cc2c(cnn2-c2ccccc2)C(NC(=O)CCN2CCCC2=O)C1 (centres undefined) | inactive |
| COc1ccccc1CNC(=O)C(C)Sc1ccc(C)cc1 (centres undefined) | inactive |
| CN(Cc1ccccc1F)Cc1cc(=O)oc2cc(O)c(Cl)cc12 | inactive |
| Nc1c(C(=O)Nc2ccccc2F)sc2nc(Cc3ccccc3)cc(C(F)(F)F)c12 | inactive |
| O=C(NCC(=O)N1CCC2(CC1)NCCc1[nH]cnc12)c1cccc(Cl)c1 | inactive |
| COc1cc2c(cc1OC)CN(S(=O)(=O)c1ccccc1F)CC2 | inactive |
| C=CCn1c(=O)[nH]c2nc3cc(/N=C/N(C)C)c(C)cc3nc2c1=O | inactive |
| CC[C@H](C)/C=C(C)/C=C/C1=CC2=CC(=O)[C@]3(C)OC(=O)[C@@H](C(C)=O)[C@@H]3C2=CO1 | inactive |
| CC(C)c1ccc(C2=CC(c3ccc(C(C)C)cc3)n3nnnc3N2)cc1 (centres undefined) | inactive |
| c1ccc2c(-c3ccc(OCCN4CCCCC4)cc3)c(-c3ccsc3)sc2c1 | 39.8 µM (active) |
| N=c1c(C(=O)NC2CCCC2)cc2c(=O)n3ccccc3nc2n1C1CCCCC1 | inactive |
| Cc1nn(CCN)c(C)c1Cl | inactive |
| Cc1ccc(S(=O)(=O)Oc2ccc(C3C4=C(CCCC4=O)N(CCC(=O)O)C4=C3C(=O)CCC4)cc2Cl)cc1 | inactive |
| Cc1ccc(Cn2nc(C)c(NC(=O)CSc3nc4c(c(C(F)(F)F)n3)CCc3ccccc3-4)c2C)cc1 | 20 µM (active) |
| C=CCN(CC=C)C(=O)c1ccc(OC2CCN(S(=O)(=O)N(C)C)CC2)cc1 | inactive |
| [O-][n+]1c(-c2ccccc2)c(O)nc2ccccc21 | inactive |
| COCCN=C(NS(=O)(=O)c1cccs1)c1ccccc1Cl | inactive |
| O=[N+]([O-])c1cc(/C=N/N=C(/Nc2ccccn2)c2ccccn2)ccc1O | 2.67 µM (active) |
| Nc1c(C(=O)N2CCCC2)sc2nc3c(cc12)CCCCCC3 | inactive |
| CCOc1ccc(C2C(C#N)=C(N)Oc3cc(O)ccc32)cc1OCC (centres undefined) | inactive |

| SMILES | Potency |
| --- | --- |
| O=C(CCl)N1CCCC1c1ccc2c(c1)OCCO2 (centres undefined) | 35.5 µM (active) |
| CCCCCCN1C[C@H](n2cc(C3CC3)nn2)[C@@H](O)C[C@@H]1c1ccc(C)cc1 | 35.5 µM (active) |
| O=c1oc2cc(O)ccc2cc1-c1nc2c(s1)CCc1ccccc1-2 | inactive |
| CCN1C/C(=C/c2ccc(N3CCOCC3)cc2)C(=O)/C(=C/c2ccc(N3CCOCC3)cc2)C1 | 25.1 µM (active) |
| Nc1c(C(=O)NCc2ccc(Cl)cc2)sc2nc3c(c(C(F)(F)F)c12)CCC3 | inactive |
| O=C(NNc1ccccn1)C(c1ccccc1)c1ccccc1 | inactive |
| COc1ccc(C2C3=C(CC(C)(C)CC3=O)N(C)C3=C2C(=O)CC(C)(C)C3)cc1 | inactive |
| CCNC(=O)c1cc2c(=O)n3cccc(C)c3nc2n(CCc2ccccc2)c1=N | inactive |
| N=c1c(C(=O)NCc2ccc(F)cc2)cc2c(=O)n3ccccc3nc2n1Cc1cccnc1 | inactive |
| CCc1ccc(C2=CC(c3cccc(Br)c3)n3nnnc3N2)cc1 (centres undefined) | inactive |
| O=C1c2ccccc2-c2onc3c(N4CCN(CCO)CC4)cc(N4CCN(C(=O)c5ccco5)CC4)c1c23 | 39.8 µM (active) |
| COCCCNC(=S)N/N=C/c1ccc(O)cc1O | inactive |
| O=C(CO)N/N=C/c1c2ccccc2cc2ccccc12 | inactive |
| CCCCC[C@H](C)N1C[C@H](COCc2ccccc2)Oc2cc(N3CCC[C@H]3CO)ccc2S1(=O)=O | 28.2 µM (active) |
| CNC(=S)N/N=C/c1c2ccccc2c(Cl)c2ccccc12 | inactive |
| CC1CCN(c2nc(CN3CCCCC3)nc3scc(-c4ccccc4)c23)CC1 | 22.4 µM (active) |
| OCCNc1nc(Nc2ccc(Br)cc2)nc2ccccc12 | inactive |
| CCCn1c(=N)c(S(=O)(=O)c2ccccc2)cc2c(=O)n3ccccc3nc21 | inactive |
| CCCc1ccc(C2C3=C(CC(C)(C)CC3=O)N=C3C2=C(O)c2ccccc23)cc1 (centres undefined) | 20 µM (active) |
| O=C(CCC1CCCC1)NNC(=O)c1ccc(F)cc1 | inactive |
